Screening data: PubChem, The Scripps Research Institute Molecular Screening Center
Compounds with a hit are over-represented: about 2.9% of the library has one in this group of screens.
PLC-beta3 inh = human PLC-beta3 inhibitors, primary screen, biochemical, fluorescence; 1-phosphatidylinositol 4,5-bisphosphate phosphodiesterase beta-3 (Homo sapiens), Q01970; Purified PLC-beta3, fluorogenic substrate; inhibition, % at 12.2 µM; 370,000 compounds, 0.18% hits; in the data active = inhibition above about 11%
ADAM10 inh = human ADAM10 inhibitors, primary screen, biochemical, QFRET, HTS; Disintegrin and metalloproteinase domain-containing protein 10 (Homo sapiens), O14672; inhibition, % at 7 µM; recombinant ADAM10, EDANS/DABCYL FRET peptide cleavage, 3 h; 370,000 compounds, 0.62% hits; AID 720582, 2013;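 active = inhibition above a per-campaign cutoff equal to the mean of compounds falling between control-based bounds plus 3 SD, cut at about 20% in these data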
PLC-gamma1 inh = PLC-gamma1 enzyme inhibitors, primary screen, biochemical, fluorescence, purified enzyme. 1-phosphatidylinositol 4,5-bisphosphate phosphodiesterase gamma-1 (Homo sapiens), P19174. fluorogenic substrate. inhibition, % at 12.2 µM. 370,000 compounds, 0.84% hits; in the data active = inhibition above about 9.5%
ADAM17 inh = ADAM17 inhibitors, primary screen, biochemical, QFRET; Disintegrin and metalloproteinase domain-containing protein 17 (Homo sapiens), P78536; recombinant ADAM17, EDANS/DABCYL FRET peptide cleavage; inhibition, % at 6.95 µM; 370,000 compounds, 0.83% hits; AID 720648, 2013;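 active = inhibition above the mean of compounds lying between control limits plus 3 SD, set per campaign, cut at about 8.5% in these data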
proKLK7 act = proKLK7 zymogen activators, primary screen, biochemical, fluorescence intensity; Kallikrein-7 (Homo sapiens), P49862; purified proKLK7, EDANS-DABCYL substrate fluorescence; 100% is mature enzyme control, 0% vehicle; activation, % at 7 µM; 370,000 compounds, 0.9% hits; AID 652039, 2013;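 active = activation above the mean of all tested compounds plus 3 SD, computed per campaign excluding outliers beyond control limits, cut at about 13% in these data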
ADAM10 confirm = human ADAM10 inhibitors, confirmation, biochemical, QFRET, triplicate. shares compounds with ADAM10 inh. ADAM10 QFRET peptide cleavage, EDANS fluorescence. inhibition, % at 6.95 µM. 2,100 compounds, 1% hits;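 active = inhibition above about 20% chosen separately for each screening run, limit read from the data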
ADAM17 counter = ADAM17 inhibitors, counter-screen for ADAM10 exosite inhibitor project, biochemical, QFRET, high throughput; shares compounds with ADAM10 inh; ADAM17 QFRET peptide cleavage, EDANS fluorescence; inhibition, % at 6.95 µM; 2,100 compounds, 0.5% hits;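 active = mean triplicate inhibition above the solvent-only control wells' mean plus 3 SD, cut at about 12% in these data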
ADAM10 counter = ADAM10 inhibitors, counter-screen for ADAM17 exosite inhibitor project, biochemical, FRET, human ADAM10; inhibition, % at 6.95 µM; shares compounds with ADAM17 inh; 2,900 compounds, 47% hits; recombinant ADAM10, EDANS/DABCYL FRET peptide cleavage, 3 h;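 active = mean inhibition over the triplicate runs exceeds the activity threshold set in the earlier primary screen, cut at about 20% in these data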
ADAM17 confirm = ADAM17 inhibitors, hit retest, confirmation, biochemical, QFRET peptide cleavage. shares compounds with ADAM17 inh. recombinant ADAM17, EDANS/DABCYL QFRET peptide cleavage. inhibition, % at 6.95 µM. 2,900 compounds, 65% hits. AID 743257, 2014;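 active = mean inhibition across replicates above the hit cutoff set in the primary screen, cut at about 8.5% in these data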
A number is an active result.

`Cc1ccc(C(=O)Nc2ccccc2C(=O)NCc2ccco2)cc1S(=O)(=O)N1CCCCC1` gave PLC-beta3 inh inactive, ADAM10 inh 25.1, PLC-gamma1 inh inactive, ADAM17 inh 9.6, proKLK7 act inactive, ADAM10 confirm inactive, ADAM17 counter inactive, ADAM10 counter 34.6 and ADAM17 confirm 20.4.
`CCN(CC)S(=O)(=O)c1cccc(NC(=O)Nc2cccc(C(F)(F)F)c2)c1` gave PLC-beta3 inh inactive, ADAM10 inh 30.2, PLC-gamma1 inh inactive, ADAM17 inh 11.1, proKLK7 act inactive, ADAM10 confirm inactive, ADAM17 counter inactive, ADAM10 counter 55.3 and ADAM17 confirm 29.1.
Cc1ccc(S(=O)(=O)N2CCOCC2)cc1NC(=O)COC(=O)CSc1ccc(Br)cc1C was read as PLC-beta3 inh inactive, ADAM10 inh 21, PLC-gamma1 inh inactive, ADAM17 inh 13, proKLK7 act inactive, ADAM10 confirm inactive, ADAM17 counter inactive, ADAM10 counter 20 and ADAM17 confirm 11.
Cc1noc(C)c1COc1ccccc1C(=O)N(C)CC(=O)Nc1ccc(Cl)c(Cl)c1 was read as PLC-beta3 inh inactive, ADAM10 inh 22.6, PLC-gamma1 inh inactive, ADAM17 inh 9.9, proKLK7 act inactive, ADAM10 confirm inactive, ADAM17 counter inactive, ADAM10 counter 31.6 and ADAM17 confirm 12.6.
O=C(CCc1ccc(O)cc1)c1c(O)cc(O)cc1O was read as PLC-beta3 inh inactive, ADAM10 inh inactive, PLC-gamma1 inh inactive, ADAM17 inh inactive and proKLK7 act inactive.
For COc1ccccc1NC(=O)COC(=O)Cn1cnc2c1c(=O)n(C)c(=O)n2C the results were PLC-beta3 inh inactive, ADAM10 inh inactive, PLC-gamma1 inh inactive, ADAM17 inh inactive and proKLK7 act inactive.
Cc1cccc(NC(=O)C2C(c3ccccc3)C2(Cl)Cl)c1 (stereo not drawn) was read as PLC-beta3 inh inactive, ADAM10 inh 21.3, PLC-gamma1 inh inactive, ADAM17 inh 11.4, proKLK7 act inactive, ADAM10 confirm inactive, ADAM17 counter inactive, ADAM10 counter 24.4 and ADAM17 confirm 14.0.
For CCNS(=O)(=O)c1ccc(CCC(=O)Nc2ccc3c(c2)OCO3)cc1 the results were PLC-beta3 inh inactive, ADAM10 inh inactive, PLC-gamma1 inh inactive, ADAM17 inh inactive and proKLK7 act inactive.
Screening O=C(O)c1ccc(CSc2nnc(-c3ccc(Cl)cc3)o2)cc1 returned PLC-beta3 inh inactive, ADAM10 inh inactive, PLC-gamma1 inh inactive, ADAM17 inh inactive and proKLK7 act inactive.
For COc1ccc(Cl)c(NC(=O)C/C(C)=N/NC(=O)CCc2ccccc2)c1 the results were PLC-beta3 inh inactive, ADAM10 inh 24.7, PLC-gamma1 inh inactive, ADAM17 inh 10.6, proKLK7 act inactive, ADAM10 confirm inactive, ADAM17 counter inactive, ADAM10 counter inactive and ADAM17 confirm inactive.
Screening CN(c1ccc(OCC(=O)OCC(=O)Nc2ccc(Br)cc2)cc1)S(=O)(=O)c1cccs1 returned PLC-beta3 inh inactive, ADAM10 inh 20.1, PLC-gamma1 inh inactive, ADAM17 inh 12.1, proKLK7 act inactive, ADAM10 confirm inactive, ADAM17 counter inactive, ADAM10 counter 30.7 and ADAM17 confirm 16.1.
Screening COc1cc2c(cc1OC)[C@@H](NC(=O)c1ccncc1)[C@H](C)[C@H]2c1ccccc1 returned PLC-beta3 inh inactive, ADAM10 inh inactive, PLC-gamma1 inh inactive, ADAM17 inh inactive and proKLK7 act inactive.
`O=C(CN1CCN(c2ccccc2O)CC1)Nc1cc(S(=O)(=O)N2CCCC2)ccc1Cl` gave PLC-beta3 inh inactive, ADAM10 inh 28.8, PLC-gamma1 inh inactive, ADAM17 inh 8.9, proKLK7 act inactive, ADAM10 confirm inactive, ADAM17 counter inactive, ADAM10 counter inactive and ADAM17 confirm 10.6.
Screening Cc1ccc(C=NNC(=O)CSc2nc3sc4c(c3c(=O)n2-c2ccccc2)CCCC4)s1 returned PLC-beta3 inh inactive, ADAM10 inh inactive, PLC-gamma1 inh inactive, ADAM17 inh inactive and proKLK7 act inactive.
`CC(C)(C)OC(=O)NCCCC[C@H](NC(=O)c1nc[nH]c1C(=O)N[C@@H](CCCCNC(=O)OC(C)(C)C)C(=O)OC(C)(C)C)C(=O)OC(C)(C)C` gave PLC-beta3 inh inactive, ADAM10 inh inactive, PLC-gamma1 inh inactive, ADAM17 inh inactive and proKLK7 act inactive.
Screening Cc1ccc(OC(C)C(=O)Nc2ccc(C)c(S(=O)(=O)Nc3ccc(C)cc3C)c2)cc1 (stereo not drawn) returned PLC-beta3 inh inactive, ADAM10 inh 24, PLC-gamma1 inh inactive, ADAM17 inh 12, proKLK7 act inactive, ADAM10 confirm inactive, ADAM17 counter inactive, ADAM10 counter 28 and ADAM17 confirm 15.
`CCCN(CC(=O)Nc1cccc(Br)c1)CC(=O)Nc1ccc(F)c(F)c1F` gave PLC-beta3 inh 11.3, ADAM10 inh 32.1, PLC-gamma1 inh inactive, ADAM17 inh 21.5, proKLK7 act inactive, ADAM10 confirm inactive, ADAM17 counter inactive, ADAM10 counter 29.0 and ADAM17 confirm 15.5.
CC1CCN(CC(O)COc2ccc(OCC(O)CN3CCC(C)CC3)cc2)CC1 (stereo not drawn) was read as PLC-beta3 inh inactive, ADAM10 inh inactive, PLC-gamma1 inh inactive, ADAM17 inh inactive and proKLK7 act inactive.
`COC(=O)c1cc2c(c3c4cc(F)ccc4n(S(=O)(=O)c4ccc(C)cc4)c13)C(=O)N(c1ccc(OC)cc1)C2` gave PLC-beta3 inh inactive, ADAM10 inh inactive, PLC-gamma1 inh inactive, ADAM17 inh inactive and proKLK7 act inactive.
